The values below come from PubChem BioAssay AID449762 (Southern Research Specialized Biocontainment Screening …, 2010).

Among all 330,000 compounds or so, about 1,900 (0.58%) were called active. Roughly 4% stayed inconclusive and do not appear here. Not all results are given here. Potency and affinity values are given separately. A number with no mark means an inactive call. Rule as the data show it: inconclusive = inhibition above about 70% without an active follow-up result; inactive = below that.

This assay is described as follows: M. tuberculosis growth inhibition, HTS (AID 449762).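 Also: bacterial growth assessed after seven days of incubation.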 The following applies: M. tuberculosis H37Rv growth inhibition, 7H9 media; at 25 µM; hits give high values.
For the compound `Cc1c(Cl)ccc2c(C(=O)O)cc(-c3ccccc3)nc12`, the inhibition (in general, the relative decrease from the control value, in per cent) is 0.17%.

As for `COc1ccc(OC)c(-c2cc(C(=O)NC3CCCC3)c3ccccc3n2)c1`, the inhibition is -8.38%.

`CC1CCc2cc(F)ccc2N1C(=O)c1cccs1` (stereo not drawn): the inhibition is 1.29%.

Regarding `CC(C)(C)c1cc(N2CCOCC2)n2ncc(-c3ccccc3)c2n1`, the inhibition is 3.06%.

Consider `Cc1nccn1-c1cc(C(C)(C)C)nc2c(-c3ccccc3)cnn12`, for which the inhibition is -1.52%.

With `CCCCNC(=O)C1=C(N)C(C(=O)Nc2ccc(C)c(S(=O)(=O)N3CCCCC3)c2)SC1=Nc1ccc(C)cc1C` (stereo not drawn), the inhibition was -11.1%.

With `O=C(CCc1nc(-c2ccccc2Cl)no1)NC1CCCC1`, the inhibition is -5.48%.

Take `CS(=O)c1nc(-c2ccc(Br)cc2)cc(-c2ccccc2)c1C#N` (stereo not drawn): the inhibition is 65%.

With `COc1ccc(-c2cc(-c3ccccc3)c(C#N)c(S(C)(=O)=O)n2)cc1`, the inhibition is 8.53%.

For the compound `CC1(C)Cc2nc3nc(SCC(=O)NCCc4ccccc4)n(-c4ccccc4)c(=O)c3cc2CO1`, the inhibition was -2.48%.

With `S=C(Nc1cccc(Cl)c1)N1CCOCC1`, the inhibition was -10.2%.

Consider `Cc1ccc2[nH]c(=O)c(CN(CCCN3CCOCC3)C(=O)Nc3cccc(Cl)c3)cc2c1`, for which the inhibition was 10.9%.

In the case of `CCc1ccc2[nH]c(=O)c(CN(CCCN3CCOCC3)C(=O)Nc3ccccc3)cc2c1`, the inhibition is 4.92%.

With `C=CC[C@@H](CC(=O)N[C@H](CO)Cc1ccccc1)C(=O)N[C@@H](C)COC(=O)[C@@H](CC=C)Cc1ccc(F)cc1`, the inhibition is 3.8%.

With `Clc1cccc(OCCCCN2CCCCC2)c1`, the inhibition is 0.99%.

For the compound `COc1ccccc1N1CCN(CCCCOc2ccc(F)cc2)CC1`, the inhibition is -1.86%.

Regarding `COC(=O)c1ccc(-c2n[nH]c(=O)c3ccccc23)cc1`, the inhibition is -2.05%.

As to `NC(=O)c1ccc(-c2ncc(-c3ccccc3)o2)cc1`, the inhibition is 51.1%.

As for `CCN1C(=O)[C@H]2[C@@H](c3ccc(-c4ccc(C(C)=O)cc4)cc3)N3CCCC[C@@]3(C(=O)OC)[C@H]2C1=O`, the inhibition is -6.49%.

Regarding `CCCCN1C(=N)N([C@@H](CCC)CN2CCC[C@H]2CN2C(N)=NC[C@H]2C(C)C)C[C@H]1[C@H](C)CC`, the inhibition was 1.37%.

Consider `O=C(Cc1ccccc1)c1nc2ccccc2s1`, for which the inhibition was -3.11%.

For the compound `Cc1cc(C(=O)COC(=O)COc2ccc(C#N)cc2)c(C)n1C1CC1`, the inhibition was 3.67%.

In the case of `Cc1cc(C)cc(OCC(=O)OCC(=O)c2cc(C)n(C3CC3)c2C)c1`, the inhibition is 54.3%.

In the case of `CC(=O)NC(Cc1c[nH]c2ccccc12)C(=O)Nc1ccc2c(c1)OCO2` (stereo not drawn), the inhibition is -2.05%.

On to `C/C(=N/OC(=O)c1c(-c2ccccc2Cl)noc1C)c1cnccn1`, for which the inhibition is 3.98%.

With `COc1ccc(CN2CCNC(=O)C2CC(=O)N(C)Cc2cc(C)no2)cc1OC` (stereo not drawn), the inhibition is -7.74%.

Consider `COC(=O)Cc1cc(=O)[nH]c(Nc2nc3ccccc3o2)n1`, for which the inhibition was 29.9%.

With `CCOC(=O)Cc1cc(=O)[nH]c(Nc2nc3ccccc3o2)n1`, the inhibition is -2.99%.

On to `C/C(Sc1nnc(Cc2ccccc2)o1)=C(/O)c1ccccc1`, for which the inhibition is -0.32%.

As to `S=C1NCCOCCOCCOCCOCCNC(=S)NCCOCCOCCOCCOCCN1`, the inhibition was -3.9%.

For `N#C/C(=C(/O)COc1ccccc1)c1nc2ccccc2s1`, the inhibition is 56.1%.

For `Cc1ccc(SC/C(O)=C(\C#N)c2nc3ccccc3s2)cc1`, the inhibition was 1.37%.

For `O=C(O)CCc1nc(-c2ccccc2)c(-c2ccccc2)o1`, the inhibition is 6.1%.

As for `O=C(CCc1nc(-c2ccccc2)c(-c2ccccc2)o1)OCc1ccc(Br)cc1`, the inhibition is 70.2%.

For the compound `O=C(Nc1nc2ccc(S(=O)(=O)N3CCCC3)cc2s1)c1ccco1`, the inhibition was -2.95%.

In the case of `COc1ccccc1-n1c(/C=C/c2ccccn2)nc2ccccc2c1=O`, the inhibition was -5.93%.

As to `CC(C)N(C(=S)Nc1cc(S(=O)(=O)N2CCOCC2)ccc1Cl)c1ccccc1`, the inhibition was -5.84%.

As for `NNC(=O)c1cc(-c2cccs2)nc2ccccc12`, the inhibition is 9.4%.

Regarding `Cc1cc(NC(=O)c2cc(-c3cccs3)nc3ccccc23)no1`, the inhibition was -0.3%.

For the compound `CC(C)N(C1=N/C(=C\c2ccco2)C(=O)N1c1ccccc1)C(C)C`, the inhibition is -0.07%.

Turning to `Cc1noc(C(F)(F)F)c1C(=O)NNC(=O)c1cccc(C(F)(F)F)c1`, the inhibition is 3.93%.

Regarding `CCOC(=O)C1C(=O)NC(SCC(=O)Nc2nccs2)=C(C#N)C1c1ccccc1OCC` (stereo not drawn), the inhibition is 55.1%.

In the case of `CC1CCCCN1CCNC(=O)C1CCCN(S(=O)(=O)c2cccc3nsnc23)C1` (stereo not drawn), the inhibition was 3.33%.

Consider `CN(C)c1nc(NCc2ccccc2)nc(N/N=C/c2ccc(Br)cc2)n1`, for which the inhibition was 3.27%.

On to `CN(C)c1nc(NCc2ccccc2)nc(N/N=C/c2ccc(Cl)cc2Cl)n1`, for which the inhibition is 9.37%.

Consider `COc1ccc(N2CC(C(=O)O)CC2=O)cc1` (stereo not drawn), for which the inhibition was -12.1%.

Consider `CCC(=NCc1ccccc1)c1c(C(F)(F)F)[nH]n(-c2nc3ccccc3s2)c1=O`, for which the inhibition is -0.69%.

Turning to `COc1ccc(CN=C(C)c2c(C(F)(F)F)[nH]n(-c3nc4ccccc4s3)c2=O)cc1`, the inhibition is -13.3%.

With `COc1ccccc1NC(=O)CSc1nn2c(=O)c(C)nnc2s1`, the inhibition was -20.7%.

On to `Cc1cc(C)nc(SCCCNCc2c(F)cccc2Cl)n1`, for which the inhibition was 0.32%.

For `Cc1ccc(-n2c(C)nc3ccsc3c2=O)cc1`, the inhibition was 9.48%.

For `Cc1ccc(-n2c(Cl)c(Cl)[nH]c(=O)c2=O)cc1`, the inhibition is -6.67%.

Take `Cc1noc(C)c1COc1ccccc1C(=O)N1CCN(S(=O)(=O)c2ccccc2C(F)(F)F)CC1`: the inhibition is -1.24%.

Regarding `COC(=O)c1cccc(NC(=O)Cc2ccccc2[N+](=O)[O-])c1C`, the inhibition is 2.19%.

For the compound `OC(Cn1cncn1)c1ccc(Cl)cc1` (stereo not drawn), the inhibition was -4.52%.

As to `O=C(NCc1ccccc1)NC12CC3CC(CC(C3)C1)C2`, the inhibition is -2.17%.

On to `Cc1ccc(CNC(=O)NC23CC4CC(CC(C4)C2)C3)cc1`, for which the inhibition was 7.32%.

As to `Cc1noc(C)c1COc1ccc(C(=O)OCC(N)=O)cc1`, the inhibition was 12.9%.

With `Cc1noc(C)c1COc1ccc(C(=O)OCC(=O)NC2CCCCC2C)cc1` (stereo not drawn), the inhibition is 48.8%.

In the case of `Cc1ccc(N2CC(C(=O)NC3=NCCS3)CC2=O)cc1` (stereo not drawn), the inhibition is 4.82%.

In the case of `CCc1ccc2oc(-c3ccc(OC)cc3)cc(=Nc3cccc(C(=O)O)c3)c2c1`, the inhibition is 39.4%.

For `COc1ccc(-c2cc(=Nc3c(C)n(C)n(-c4ccccc4)c3=O)c3ccccc3o2)cc1`, the inhibition was 35.5%.

In the case of `CNC(=O)c1cnn(-c2nc(-c3ccc(OC)cc3)cs2)c1C(F)(F)F`, the inhibition is 9.09%.

For the compound `CCN1CCc2c(OCC(=O)Nc3ccccc3)cccc2C1=O`, the inhibition is -8.51%.

With `COc1cccc(-c2cc(C(F)(F)F)nc(N3CCC(C)CC3)n2)c1`, the inhibition is 2.81%.

Take `O=C(COC(=O)C1=COCCO1)Nc1ccccc1`: the inhibition was 65.9%.

In the case of `O=C(COC(=O)C1=COCCO1)NCc1ccc(F)cc1`, the inhibition was 5.31%.

Regarding `CC(=O)c1cccc(NC(=O)COC(=O)C2=COCCO2)c1`, the inhibition was -0.86%.

Turning to `COc1ccc(CNC(=O)COC(=O)C2=COCCO2)cc1`, the inhibition was 12.1%.

As to `CCCCN1C(=N)N([C@@H](C)CN2CCC[C@H]2CN2C(N)=NC[C@@H]2Cc2ccccc2)C[C@H]1Cc1ccccc1`, the inhibition was 67.2%.

As to `CCCCN1C(=N)N([C@@H](CCC)CN2CCC[C@H]2CN2C(N)=NC[C@@H]2Cc2ccccc2)C[C@H]1[C@H](C)CC`, the inhibition was 4.76%.

On to `Cc1nc2ccc(NC(=O)N3CCN(c4ccccn4)CC3)cc2s1`, for which the inhibition is -4.34%.

On to `O=C(O)c1ccc(N=NN2CCCC2)cc1`, for which the inhibition was -3.03%.

`CC1CCc2sc(C(=O)NC3CCCCC3)cc2C1` (stereo not drawn): the inhibition was -9.17%.

Regarding `CNC(=O)c1cc2c(s1)CCCCCC2`, the inhibition was -5.87%.

As to `Nc1cccc(-c2ccc(CO)o2)c1`, the inhibition was 10.1%.

For the compound `NC(=O)C1CCN(CC(=O)N2N=CCC2c2ccccc2)CC1` (stereo not drawn), the inhibition is -1.72%.

For the compound `CCC(=O)N1CCc2cc(S(=O)(=O)N3CCCC3)ccc21`, the inhibition was -9.42%.

Consider `Cc1occc1C(=O)NN=C1C2CC3CC(C2)CC1C3`, for which the inhibition was -8.34%.

Turning to `COc1cc2[nH]c3c(N4CCN(c5ccc(Cl)cc5)CC4)ncnc3c2cc1OC`, the inhibition is -5.15%.

For `COc1cc2[nH]c3c(N4CCC(C(N)=O)CC4)ncnc3c2cc1OC`, the inhibition was 6.79%.

In the case of `COc1ccc2[nH]c3c(N4CC(C)OC(C)C4)ncnc3c2c1` (stereo not drawn), the inhibition was -0.53%.

`Cc1ccc2c(c1)[nH]c1c(N3CCN(Cc4ccccc4)CC3)ncnc12`: the inhibition was 3.28%.

As for `COc1ccc(N2CCN(c3ncnc4c3[nH]c3ccccc34)CC2)cc1`, the inhibition is -0.78%.

For `Cc1ccc2[nH]c3c(N4CCOCC4)ncnc3c2c1`, the inhibition was -3.57%.

Consider `O=C(COC(=O)c1ccccc1NS(=O)(=O)c1cccs1)NC1CCCCC1`, for which the inhibition is 4.13%.

Turning to `CCCCOc1ccc(C(=O)NCC(=O)NC2CCC(C)CC2)cc1` (stereo not drawn), the inhibition was 9.03%.

In the case of `Cc1c(NC(=O)Nc2ccc(C(C)(C)C)cc2)c(=O)n(-c2ccccc2)n1C`, the inhibition was 1.52%.

In the case of `Cc1cc(NC(=O)C(C)C)ncc1NC(=O)c1ccco1`, the inhibition was 4%.

`Cn1c(SCc2ccccn2)nnc1-c1cnccn1`: the inhibition was -3.38%.

For the compound `O=S(=O)(Nc1ccccc1N1CCOCC1)c1c(F)cc(F)cc1Br`, the inhibition was -10.8%.

`CCN(C[C@H]1N[C@@](Cc2ccccc2)(C(=O)OC)[C@H]2C(=O)N(Cc3ccccc3)C(=O)[C@@H]12)C(=O)Nc1ccc(F)cc1`: the inhibition is 3.17%.

In the case of `CCN(C[C@H]1N[C@@](CC)(C(=O)OC)[C@H]2C(=O)N(Cc3ccccc3)C(=O)[C@@H]12)C(=O)Nc1ccc(C(F)(F)F)cc1`, the inhibition is -6.29%.
